From the supplement of paper PMC6555819

What was measured:
Experiment in all cases: PBM binding z-score (relative to random genomic background probes); higher = stronger binding; sequences stand for … in GC…GCGATTGACAGCGTAGAATGAAGG
[1] = test system: FXR:RXRa (NR concentration 270 nM, RXRa partner concentration 90 nM)
Method in brief: (§1)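 On custom Agilent 4×180K arrays, double-stranded probes with 34-nt variable regions carried direct-repeat seeds, single-nucleotide variants, half-site ablations or random human genomic background. Ligand-free nuclear receptor dimers were applied for 1 h, and binding was read with antibodies against each partner (one per run). Binding z-scores come from regression-normalized fluorescence, with the random background probes as reference.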

[2] = test system: LXRa:RXRa (NR concentration 270 nM, RXRa partner concentration 90 nM)
Method in brief: as §1

[3] = test system: LXRa homodimer (NR concentration 270 nM)
Method in brief: as §1

[4] = test system: LXRb:RXRa (NR concentration 270 nM, RXRa partner concentration 90 nM)
Method in brief: as §1

[5] = test system: LXRb homodimer (NR concentration 270 nM)
Method in brief: as §1

[6] = test system: PPARa:RXRa (NR concentration 270 nM, RXRa partner concentration 90 nM)
Method in brief: as §1

[7] = test system: PPARg:RXRa (NR concentration 180 nM, RXRa partner concentration 90 nM)
Method in brief: as §1

[8] = test system: PPARg:RXRa 270nM:90nM, anti-RXR (NR concentration 270 nM, RXRa partner concentration 90 nM)
Method in brief: as §1

[9] = test system: PPARg:RXRa 30nM:10nM, anti-RXR (NR concentration 30 nM, RXRa partner concentration 10 nM)
Method in brief: as §1

[10] = test system: PPARg:RXRa 90nM:30nM, anti-RXR (NR concentration 90 nM, RXRa partner concentration 30 nM)
Method in brief: as §1

| Sequence | PBM binding z-score [1] | PBM binding z-score [2] | PBM binding z-score [3] | PBM binding z-score [4] | PBM binding z-score [5] | PBM binding z-score [6] | PBM binding z-score [7] | PBM binding z-score [8] | PBM binding z-score [9] | PBM binding z-score [10] |
| --- | --- | --- | --- | --- | --- | --- | --- | --- | --- | --- |
| TCGAGTAGGTTAGGGGCATTGAGAATGGCGTCGA | 0.089 | 0.155 | -0.182 | 0.843 | -0.13 | 1.18 | 0.706 | 1.97 | 1.38 | 1.51 |
| TTACCAATGTGAGCTGAGGTCGTTGATCCAACTC | 0.612 | 0.222 | -0.15 | 0.408 | -0.727 | 0.851 | -0.119 | 0.638 | 0.496 | 0.42 |
| AGAATGAGGTTATTAAGATCAGTGAATTGCGGTC | 1.66 | 1.74 | 0.236 | 1.27 | 0.0793 | 2.7 | 1.43 | 1.81 | 0.385 | 0.958 |
| TCTCGGAGGACACGAAGGTCAGGGCTTTCCAGAG | 1.55 | 1.29 | 0.139 | 1.17 | -0.91 | 2.13 | 0.576 | 1.75 | 2.15 | 1.9 |
| ACTTTTAGTTGAGACGAGGGCAACCGATAGGTTG | 0.762 | 0.517 | -0.32 | 0.176 | 0.689 | 0.546 | 0.448 | 0.362 | 0.289 | 0.332 |
| AGAATGAGGTTATACGTAGATCAGCGAAGAAAGT | 1.93 | 1.66 | -0.0526 | 1.22 | -0.284 | 3.27 | 1.91 | 1.88 | 0.445 | 1.21 |
| TATACAGGGTCAAAGGCCAGAGTCCGAATGTCGA | 6.58 | 6.06 | 2.35 | 4.71 | 2.55 | 5.85 | 7.34 | 7.02 | 4.84 | 6.68 |
| ACTCGGAGGACCAAGGTCAGAGCTACGCCAGTGA | 1.21 | 0.987 | -0.312 | 0.779 | -0.603 | 1.79 | 0.947 | 1.31 | 0.277 | 0.773 |
| CCTTACGGGTCAAGGTTATAGCTCGGGTGGTACG | 5.6 | 3.71 | 0.385 | 3.06 | 0.274 | 5.04 | 4.42 | 4.35 | 1.57 | 3.44 |
| ATCTCTAGGTAACCAAGTTCAGCGAATGCCGAAC | 0.438 | 0.886 | 0.803 | 0.7 | 0.602 | 1.4 | 0.655 | 1.07 | 0.316 | 0.524 |
| TCGAGTAGGTTAGTCGGCGCATTCAGCCAACATA | -0.102 | -0.169 | -0.745 | -0.439 | -1.53 | 0.0972 | -0.358 | 0.362 | 0.699 | 0.562 |
| TCGAGTAGGTTAGAGGCATTCAGAATGGCGTCGA | 0.0736 | -0.18 | -0.53 | -0.336 | -1.72 | 0.422 | 1.22 | 2.66 | 1.4 | 2.27 |
